Five compounds from PubChem BioAssay AID540259 (Broad Institute, 2011) can be followed below.

Potency and affinity values are given separately. Activity calls are given as the source filed them.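 How the source made its calls: active means cell killing, meaning signal decrease, with fitted half-maximal dose at or below ten times the top valid tested dose; inconclusive means poor fit, or flat curve with 30 to 70% signal loss; inactive means the rest.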

The nature of the experiment: HeLa cell cytotoxicity, dose response, cytotoxicity control for MITF activator project, CellTiter-Glo luminescence, cherry-pick samples (AID 540259). To be noted: HeLa viability, CellTiter-Glo ATP luminescence, 24 h; series mostly up to 35 µM. (Cellular ATP, detected with luciferase, serves as a proxy for viable cell number.)
Turning to `COc1ccc(-c2cc(=NCCC(=O)O)c3cc(C)ccc3o2)cc1`, the call was inactive.

For the compound `O=C1C(=O)N(c2ccccc2)P(=O)(N(CCCl)CCCl)N1c1ccccc1`, the result was inactive.

Consider `Cc1nn(CC(C)C)c(Cl)c1C(=O)NC1CCC(C)CC1` (stereo not given), for which the result was inactive.

Take `CN1C(=O)NC(=O)C(C)(C2=CCCCC2)C1=O` (stereo not given): the compound was called inactive.

`CC(Cc1ccccc1)/[N+]([O-])=C\c1ccc(C(F)(F)F)cc1` (stereo not given): the call was inactive.
